# High-throughput results deposited in PubChem by Buhrlage Lab, Dana-Farber Cancer Institute and Novartis Institutes for BioMedical Research (Cambridge, Mass).
# Hits are enriched below; roughly 12% of the tested compounds scored in any of these assays.
# USP30 block: inhibitors of human USP30 deubiquitinase; purified USP30, Ub-rhodamine cleavage fluorescence; inhibition, % at 25 µM; hit rate 5.3% among 47,000; Q70CQ3
# USP17 block: inhibitors of human USP17 deubiquitinase. A8MUK1. purified USP17, Ub-rhodamine cleavage fluorescence, 3 h. inhibition, % at 50 µM. hit rate 6.5% among 47,000. AID 1645855
# Target sequence (A8MUK1 whole entry, looked up): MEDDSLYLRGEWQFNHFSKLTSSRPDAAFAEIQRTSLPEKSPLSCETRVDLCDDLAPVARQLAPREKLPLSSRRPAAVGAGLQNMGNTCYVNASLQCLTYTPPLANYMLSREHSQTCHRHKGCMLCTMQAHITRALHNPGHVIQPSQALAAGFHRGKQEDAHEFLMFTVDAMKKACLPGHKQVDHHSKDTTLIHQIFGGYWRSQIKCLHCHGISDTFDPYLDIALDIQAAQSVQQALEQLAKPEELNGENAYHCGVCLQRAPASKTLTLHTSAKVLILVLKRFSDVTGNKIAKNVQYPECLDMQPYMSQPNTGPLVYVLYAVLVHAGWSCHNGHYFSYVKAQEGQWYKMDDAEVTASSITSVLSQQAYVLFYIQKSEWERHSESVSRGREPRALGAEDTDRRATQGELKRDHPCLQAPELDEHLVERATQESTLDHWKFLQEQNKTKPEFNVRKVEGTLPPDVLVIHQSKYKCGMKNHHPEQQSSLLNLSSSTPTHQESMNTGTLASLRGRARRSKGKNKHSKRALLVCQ
# USP8 inh: inhibitors of human USP8 deubiquitinase. purified USP8, Ub-rhodamine cleavage fluorescence, 30 min. inhibition, % at 20 µM. hit rate 4.2% among 47,000
# Numbers stand for hits; . = inactive; / = not tested or not shown. No stated cut-off is given here; in the data, active means inhibition above about 30%; inactive means the rest.
SMILES,USP30 block,USP17 block,USP8 inh
Cc1cccc(NC(=O)CSc2nnc(CNc3ccc(Cl)cc3)n2C)c1C,.,.,44
N#Cc1cccc(CN2CCC(c3nc(-c4ccc(C(F)(F)F)nc4)no3)CC2)c1,.,.,.
O=c1[nH]c2cc(Cl)c(Cl)cc2nc1-c1ncc(C(F)(F)F)cc1Cl,.,.,.
CCCCNC(=O)c1cccc(Nc2cc(C)nc3nc(-c4cccnc4)nn23)c1,37.7,32.2,.
Cc1c(CN2CCC(C(=O)Nc3cccc(-c4cccc(F)c4)c3)CC2)cnn1C,31,.,.
Cc1cc(C(=O)N2CC[C@H]3NC(=O)c4ccccc4OCCCCC[C@H]3C2)nc(=O)[nH]1,.,.,.
Cc1cc(=O)n(CC(=O)NCc2ccc3c(c2)OCO3)c(-c2ccc(F)cc2)n1,.,.,.
O=C(Nc1ccc(F)cc1)C1Nc2ccccc2S(=O)(=O)N1 (stereo unspecified),.,.,.
Cc1cccc(CNC(=O)CN2C(=O)C3CCCN3C(=O)c3ccc(F)cc32)c1 (stereo unspecified),.,.,.
c1ccc(CNc2ccc(-c3ccccc3)nn2)cc1,45.1,.,56.8
Cn1c(NC(=O)c2ccc(Cl)cc2)c(-c2ccccn2)c(=O)c2ccccc21,.,.,43
CC(=O)c1cccc(-n2c(=O)c3c4c(sc3n(CC(=O)NCC3CCCO3)c2=O)CN(C(C)=O)CC4)c1 (stereo unspecified),.,.,.
O=S1(=O)CCN(CC2CCCO2)c2c(Oc3ccc(F)cc3)nc(F)c(Cl)c21 (stereo unspecified),.,33.7,70.3
CCOc1cccc(-c2noc(-c3nn(-c4ccccc4)ccc3=O)n2)c1,93.2,51.9,92.9
CCCCC[C@@H](O)C1C(=O)O[C@@H](C)[C@H](O)/C=C/C=C/C=C\C=C/C=C(\C)[C@H](O)CC(O)C[C@@H](O)C[C@@H](O)C[C@@H](O)C[C@@H](O)C[C@H]1O (stereo partly specified),.,.,.
CN(Cc1ccccc1)Cc1nc(N)nc(Nc2ccccc2)n1,.,.,.
Cc1nc(N2CCOCC2)cc(N2CCN(C(=O)C3CCCCC3)CC2)n1,.,.,.
CCOC(=O)N1CCc2c(sc(NC(=O)c3ccc(S(C)(=O)=O)cc3)c2C(N)=O)C1,.,.,.
CC(C)(C)C(=O)N1CCCC(c2cncc(N3CC4(CCCCC4)OC3=O)n2)C1 (stereo unspecified),44.6,.,.
Cc1c(C)n(-c2ccccc2)c2ncn(CC(=O)NCc3cccc(F)c3)c(=O)c12,34.0,.,45.2
O=C(c1ccc2occc2c1)N1CCC(S(=O)(=O)c2ccc(-c3ccco3)cc2)CC1,.,53,78
COc1ccc([N+](=O)[O-])cc1NC(=O)C(C)OC(=O)CSc1ccc2ccccc2c1 (stereo unspecified),.,.,.
Cc1c(C(=O)Nc2ccc(F)cc2)nnn1-c1cccc(F)c1,37,.,.
CCOC(=O)C1=C(CN2CCN(c3ccc(F)cc3)CC2)NC(=O)NC1c1ccc(OC)cc1 (stereo unspecified),34,36,.
O=C1CC(C(=O)Nc2ccc3c(c2)OCO3)n2ncc(-c3ccccc3)c2N1 (stereo unspecified),.,.,38
SMILES,USP30 block,USP17 block,USP8 inh
O=C(Cn1c(=O)ccn(Cc2ccccc2)c1=O)NCC1CCCO1 (stereo unspecified),.,.,.
COc1cccc(-c2noc(N3CCCC(C)C3)n2)c1 (stereo unspecified),.,.,.
COc1ccc2[nH]c3c(c2c1)CCN1C(=O)N(c2ccccc2C(=O)NCc2ccccc2)C(=O)[C@]31C,.,61.0,.
COc1noc(C2CCN(C(=O)Nc3ccc(F)cc3)CC2)c1C,.,.,.
CC(=O)Nc1onc(C)c1-c1ccc(C)c(S(=O)(=O)Nc2cccc(F)c2)c1,.,.,.
O=C(NCc1cccc(F)c1)NC1CCN(c2ccccc2)C1=O (stereo unspecified),.,44,.
O=S(=O)(NCCc1csc(-c2ccc(F)cc2)n1)c1ccc(F)cc1,.,.,.
CC(C)c1ccc(N2CCN(CC3CCCCO3)C2=O)cc1 (stereo unspecified),.,.,.
CC(=O)Nc1ccc(Oc2cncc(Cl)c2)nc1,.,.,.
Cc1noc(C)c1C(=O)N1CCc2sccc2C1C (stereo unspecified),/,.,.
CC(C)OCCCn1c(=O)c2ccccc2n2c(CCC(=O)NC3CCN(Cc4ccccc4)CC3)nnc12,.,.,.
Cc1cccc(NC(=O)NCCc2cn(C)c3ncccc23)c1C,.,.,.
N#Cc1ccc(Sc2ccccc2)c(NC(=O)c2ccc(F)cc2)c1,31,.,.
Cc1ccc(-c2nc(C(N)=O)c3[nH]c(=O)n(-c4ccc(C)c(C)c4)c3n2)o1,.,.,.
CC1(C(=O)NCc2ccccc2)CCC(=O)N1CCc1ccc(Cl)cc1 (stereo unspecified),.,.,.
Cc1nc(N2CCOCC2)ncc1-c1cc(=O)[nH]c(N2c3ccccc3CC2C)n1 (stereo unspecified),.,.,.
CCC(C(=O)Nc1ncc2c(n1)CC(c1ccc(Cl)cc1)CC2=O)c1ccccc1 (stereo unspecified),.,.,.
CCn1c(Cn2cccn2)nc2cc(NC(=O)c3ccccc3C)ccc21,.,.,.
Cc1ccc(-c2nc3nc(C)cc(N4CCC(C)CC4)n3n2)cc1,/,56,.
Cc1noc(-c2ccc(-n3cnc(C(=O)NCc4ccccc4C)c3)nc2)n1,.,.,.
CCCNS(=O)(=O)c1cc(-c2[nH]ncc2C(=O)N2CCOCC2)oc1C,/,.,.
COc1ccc(NC(=O)Cn2cc(C(=O)c3ccc(C)cc3)c(=O)c3ccccc32)cc1,49,85,49
COc1ccccc1N1CCN(C(=O)Cc2ccccc2[N+](=O)[O-])CC1,.,.,.
COc1cccc(C(=O)Nc2cccc(N3CCCC3=O)c2)c1OC,.,.,.
COc1ccccc1C1=NC(c2ccc(C)cc2)N=C1C (stereo unspecified),.,32,.
SMILES,USP30 block,USP17 block,USP8 inh
Cc1cc(C)n(C(C)CC(=O)Nc2ccc(-c3nc4ccccc4[nH]3)cc2)n1 (stereo unspecified),.,.,.
O=C(Nc1nc2c(s1)CN(S(=O)(=O)c1ccccc1)CC2)C1CCC1,.,.,.
COc1ccccc1CNC(=O)c1cc(-c2ccccn2)n[nH]1,.,/,.
O=C(Nc1ccccc1Cl)c1cc(-c2ccncc2)n[nH]1,92.1,74.2,.
Cc1cccc(NC(=O)c2cc(-c3ccc(C)c(C)c3O)n[nH]2)c1,76,88,81
CC(C)(NC(=O)C1CCCCC1)c1nc2c(c(C(N)=O)n1)OCCO2,.,.,.
COc1ccc(C(C(=O)Nc2ccc(F)cc2)N(C(=O)c2cnccn2)c2ccccc2)cc1 (stereo unspecified),.,.,.
C[C@H](NC(=O)C1COc2ccccc2O1)C(=O)Nc1nc2ccccc2[nH]1 (stereo partly specified),.,.,.
COc1cc(NC(=O)Nc2nnc(N(C)Cc3ccccc3)s2)cc(OC)c1OC,.,.,.
CN(C)c1ccc(NC(=O)c2ccc(Cn3cc([N+](=O)[O-])cn3)cc2)cc1,.,.,45.7
CCCc1cc(=O)n2[nH]c(-c3ccccc3)cc2n1,.,.,.
CCn1c(SCC(=O)NCCc2ccccc2)nnc1-c1ccc2c(c1)OCCO2,.,.,.
